In PubChem BioAssay (EPA / NIEHS):
Results filed as inconclusive are left out. More than one record can exist for a structure, and the calls need not agree. The source made the active and inactive calls. The calls were made as follows, unless noted: active = hit-call score of the fitted dose curve at least 0.9, where 1 is the maximum; inactive = score below 0.9.

How the values were obtained:
[1] = target: Retinoic acid receptor RXR-alpha (Homo sapiens) (UniProt P19793); assay: ATG_RXRa_TRANS: Attagene TRANS-FACTORIAL HepG2 Assay for human Retinoid X Receptor alpha (RXRa) (AID 2283012; active = hit-call score of the fitted dose curve at least 0.9, where 1 is the maximum)
Retinoic acid receptor RXR-alpha (Homo sapiens), sequence (P19793 whole entry, looked up, the tested form may be a part): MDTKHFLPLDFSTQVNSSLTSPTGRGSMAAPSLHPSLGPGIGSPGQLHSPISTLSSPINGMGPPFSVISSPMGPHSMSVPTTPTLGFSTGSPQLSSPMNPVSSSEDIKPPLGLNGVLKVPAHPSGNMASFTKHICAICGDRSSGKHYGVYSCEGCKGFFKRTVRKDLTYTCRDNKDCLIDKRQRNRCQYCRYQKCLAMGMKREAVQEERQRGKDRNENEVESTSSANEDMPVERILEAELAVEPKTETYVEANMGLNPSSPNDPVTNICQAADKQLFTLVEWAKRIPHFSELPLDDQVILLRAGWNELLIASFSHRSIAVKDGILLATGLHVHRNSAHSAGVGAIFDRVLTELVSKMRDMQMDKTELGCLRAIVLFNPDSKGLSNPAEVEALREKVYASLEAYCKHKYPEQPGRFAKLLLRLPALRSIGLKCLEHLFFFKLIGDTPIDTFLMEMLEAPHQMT
Method in brief: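 HepG2 cells transiently transfected with multiplexed GAL4-UAS reporter units and chimeric NR-GAL4 fusions, dosed 24 h. Reporter mRNA measured by RT-PCR, FAM labelling, HpaI digestion and capillary electrophoresis; gain-of-signal fitted relative to DMSO baseline.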

[2] = target: human Retinoid X Receptor beta (RXRb), RXRB (gene 6257) (UniProt P28702); assay: ATG_RXRb_TRANS: Attagene TRANS-FACTORIAL HepG2 Assay for human Retinoid X Receptor beta (RXRb) (AID 2283013; active = hit-call score of the fitted dose curve at least 0.9, where 1 is the maximum)
human Retinoid X Receptor beta (RXRb), RXRB (gene 6257), sequence (P28702 whole entry, looked up, the tested form may be a part): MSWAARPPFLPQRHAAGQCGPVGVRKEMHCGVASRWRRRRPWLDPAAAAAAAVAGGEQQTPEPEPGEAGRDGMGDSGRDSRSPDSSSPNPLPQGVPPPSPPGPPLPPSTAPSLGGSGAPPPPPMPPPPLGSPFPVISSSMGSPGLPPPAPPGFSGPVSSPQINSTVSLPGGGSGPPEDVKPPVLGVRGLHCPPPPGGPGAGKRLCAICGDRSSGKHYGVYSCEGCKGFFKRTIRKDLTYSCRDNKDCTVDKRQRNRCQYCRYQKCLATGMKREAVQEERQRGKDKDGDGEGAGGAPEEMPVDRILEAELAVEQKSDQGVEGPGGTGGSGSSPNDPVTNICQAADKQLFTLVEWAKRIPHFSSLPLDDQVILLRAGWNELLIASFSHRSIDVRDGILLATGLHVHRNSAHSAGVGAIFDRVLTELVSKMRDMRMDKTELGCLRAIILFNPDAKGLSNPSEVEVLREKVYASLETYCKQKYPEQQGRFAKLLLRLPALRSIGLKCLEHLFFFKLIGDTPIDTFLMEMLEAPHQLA
Method in brief: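 HepG2 cells transiently transfected with multiplexed reporter units driven by GAL4-UAS and exogenous chimeric NR-Gal4 proteins; treated 24 h. Reporter mRNA measured by RT-PCR, 6-FAM labelling and capillary electrophoresis; gain-of-signal fitted versus DMSO baseline.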

[3] = target: human Thyroid Receptor alpha (THRa1), THRA (gene 7067) (UniProt P10827); assay: ATG_THRa1_TRANS: Attagene TRANS-FACTORIAL HepG2 Assay for human Thyroid Receptor alpha (THRa1) (AID 2283014; active = hit-call score of the fitted dose curve at least 0.9, where 1 is the maximum)
human Thyroid Receptor alpha (THRa1), THRA (gene 7067), sequence (P10827 whole entry, looked up, the tested form may be a part): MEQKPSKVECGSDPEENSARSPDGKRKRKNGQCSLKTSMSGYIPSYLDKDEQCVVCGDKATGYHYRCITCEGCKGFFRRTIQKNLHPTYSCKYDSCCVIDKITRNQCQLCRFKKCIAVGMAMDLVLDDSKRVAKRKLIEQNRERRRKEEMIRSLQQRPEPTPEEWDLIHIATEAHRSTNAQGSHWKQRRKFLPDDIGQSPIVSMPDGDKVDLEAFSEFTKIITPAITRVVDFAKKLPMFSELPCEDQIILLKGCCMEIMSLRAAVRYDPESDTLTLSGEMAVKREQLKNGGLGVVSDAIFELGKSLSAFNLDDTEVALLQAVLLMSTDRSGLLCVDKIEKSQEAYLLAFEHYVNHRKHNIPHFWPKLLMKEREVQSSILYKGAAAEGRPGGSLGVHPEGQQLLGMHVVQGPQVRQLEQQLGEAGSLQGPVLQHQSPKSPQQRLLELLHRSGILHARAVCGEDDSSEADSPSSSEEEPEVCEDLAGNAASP
Method in brief: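 HepG2 cells transiently transfected with chimeric NR-Gal4 and GAL4-UAS reporter units, dosed 24 h. Reporter mRNA quantified by RT-PCR, fluorescent labeling, HpaI digestion and capillary electrophoresis; gain-of-signal fit versus DMSO.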

[4] = read-out: E-selectin (Homo sapiens) (UniProt P16581); assay: BSK_3C_Eselectin: BioMAP Diversity Plus: 3C Assay for Eselectin Biomarker Activity (AID 2283015); settings: primary human endothelial cells (HUVEC); actives raise or lower the signal
Method in brief: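 Primary human umbilical vein endothelial cells (3C system), read 24 h after compound addition; E-selectin measured by ELISA. Bidirectional curve fitting against DMSO baseline; cytotoxicity by parallel SRB total-protein staining.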

[5] = read-out: Interleukin-1 alpha (IL1a), IL1A (gene 3552); assay: BSK_BE3C_IL1a: BioMAP Diversity Plus: BE3C Assay for Interleukin-1 alpha (IL1a) Biomarker Activity (AID 2283016); settings: primary human bronchial epithelial cells; actives raise or lower the signal
Method in brief: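 Human primary bronchial epithelial cells (BE3C system) were dosed with compound and IL-1a measured by ELISA 24 h later. Activity was fitted bidirectionally against DMSO baseline; cytotoxicity was tracked in parallel cultures by SRB total-protein staining.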

[6] = read-out: Monocyte Chemoattractant Protein-1 (MCP1), CCL2 (gene 6347); assay: BSK_3C_MCP1: BioMAP Diversity Plus: 3C Assay for Monocyte Chemoattractant Protein-1 (MCP1) Biomarker Activity (AID 2283017); settings: primary human endothelial cells (HUVEC); actives raise or lower the signal
Method in brief: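 Human umbilical vein endothelial cells (3C system) exposed to chemicals for 24 h; MCP-1 quantified by ELISA against the DMSO baseline with bidirectional fitting, and parallel SRB staining used to assess cytotoxicity.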

[7] = read-out: Monocyte Chemoattractant Protein-1 (MCP1), CCL2 (gene 6347); assay: BSK_4H_MCP1: BioMAP Diversity Plus: 4H Assay for Monocyte Chemoattractant Protein-1 (MCP1) Biomarker Activity (AID 2283018); settings: primary human endothelial cells (HUVEC); actives raise or lower the signal
Method in brief: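 Human umbilical vein endothelial cells (4H system) dosed with chemical; MCP-1 measured by ELISA 24 h after dosing. Bidirectional curve fitting against DMSO negative control as baseline; parallel SRB total-protein staining tracks overt cytotoxicity.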

[8] = read-out: Monokine induced gamma interferon (MIG), CXCL9 (gene 4283); assay: BSK_3C_MIG: BioMAP Diversity Plus: 3C Assay for Monokine induced gamma interferon (MIG) Biomarker Activity (AID 2283021); settings: primary human endothelial cells (HUVEC); actives raise or lower the signal
Method in brief: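 Primary human umbilical vein endothelial cells in the 3C system were exposed to chemical for 24 h, after which MIG was quantified by ELISA. Activity was fitted bidirectionally against DMSO as negative control and baseline.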

[9] = target: human Vitamin D Receptor (VDR), VDR (gene 7421) (UniProt P11473); assay: ATG_VDR_TRANS: Attagene TRANS-FACTORIAL HepG2 Assay for human Vitamin D Receptor (VDR) (AID 2283022; active = hit-call score of the fitted dose curve at least 0.9, where 1 is the maximum)
human Vitamin D Receptor (VDR), VDR (gene 7421), sequence (P11473 whole entry, looked up, the tested form may be a part): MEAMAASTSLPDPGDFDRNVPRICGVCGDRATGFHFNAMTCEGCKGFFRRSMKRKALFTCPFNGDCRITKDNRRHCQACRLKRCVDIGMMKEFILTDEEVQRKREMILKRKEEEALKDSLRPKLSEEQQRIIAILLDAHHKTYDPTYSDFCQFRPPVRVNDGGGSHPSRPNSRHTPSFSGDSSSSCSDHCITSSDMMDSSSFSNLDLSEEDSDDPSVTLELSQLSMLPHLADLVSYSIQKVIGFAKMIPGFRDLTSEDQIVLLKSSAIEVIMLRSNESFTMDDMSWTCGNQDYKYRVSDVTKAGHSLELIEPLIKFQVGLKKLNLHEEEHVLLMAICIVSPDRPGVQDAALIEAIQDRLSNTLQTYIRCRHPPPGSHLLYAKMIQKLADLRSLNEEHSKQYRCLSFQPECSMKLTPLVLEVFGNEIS
Method in brief: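 HepG2 cells were transiently transfected with GAL4-UAS reporter units and a chimeric VDR-Gal4 construct, then dosed for 24 hours. Reporter mRNA was quantified by RT-PCR, fluorescent labeling, HpaI digestion and capillary electrophoresis; gain of signal analysed vs DMSO.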

[10] = BSK_3C_SRB: Viability Assessment in the BioMAP Diversity Plus: 3C Assay (AID 2283023); settings: primary human endothelial cells (HUVEC);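 also: fitted both ways against DMSO so a hit may be signal rise or drop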
Method in brief: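 Human umbilical vein endothelial cells in the 3C system, treated 24 h. Total protein measured by 0.1% sulforhodamine B staining after 10% TCA fixation, read at 560 nm; bidirectional fit versus DMSO.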

[11] = read-out: Matrix Metallopeptidase 1 (MMP1), MMP1 (gene 4312); assay: BSK_BE3C_MMP1: BioMAP Diversity Plus: BE3C Assay for Matrix Metallopeptidase 1 (MMP1) Biomarker Activity (AID 2283024); settings: primary human bronchial epithelial cells; actives raise or lower the signal
Method in brief: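 Primary human bronchial epithelial cells were dosed with test chemicals, and MMP1 levels were measured by ELISA 24 h later. Data were fitted bidirectionally against DMSO as the negative control and activity baseline.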

[12] = read-out: Pselectin, SELP (gene 6403); assay: BSK_4H_Pselectin: BioMAP Diversity Plus: 4H Assay for Pselectin Biomarker Activity (AID 2283026); settings: primary human endothelial cells (HUVEC); actives raise or lower the signal
Method in brief: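 Primary human umbilical vein endothelial cells were exposed to test chemical for 24 h, then cell-surface P-selectin was quantified by ELISA. Activity was fitted bidirectionally against DMSO as negative control and baseline.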

[13] = BSK_4H_SRB: Viability Assessment in the BioMAP Diversity Plus: 4H Assay (AID 2283027); settings: primary human endothelial cells (HUVEC);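 also: cells exposed to compound for 24 h before staining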
Method in brief: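 Absorbance at 560 nm of SRB-stained total protein served as the viability read-out in confluent primary human umbilical vein endothelium 24 h after chemical treatment. Curves were fitted bidirectionally against DMSO as negative control.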

[14] = BSK_BE3C_SRB: Viability Assessment in the BioMAP Diversity Plus: BE3C Assay (AID 2283028); settings: primary human bronchial epithelial cells
Method in brief: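 Human bronchial epithelial primary cells in confluent culture, 24 h after chemical dosing; total protein by 0.1% SRB staining after 10% TCA fixation, read at 560 nm. Bidirectional fitting versus DMSO baseline.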

[15] = read-out: Thrombomodulin, THBD (gene 7056); assay: BSK_3C_Thrombomodulin: BioMAP Diversity Plus: 3C Assay for Thrombomodulin Biomarker Activity (AID 2283029); settings: primary human endothelial cells (HUVEC); actives raise or lower the signal
Method in brief: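 Primary human umbilical vein endothelial cells (3C system) were exposed to chemical for 24 h, then thrombomodulin levels were measured by ELISA. Activity was fitted bidirectionally against the DMSO negative control as baseline.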

[16] = read-out: Human Leukocyte Antigen - DR isotype (HLADR), HLA-DRA (gene 3122); assay: BSK_3C_HLADR: BioMAP Diversity Plus: 3C Assay for Human Leukocyte Antigen - DR isotype (HLADR) Biomarker Activity (AID 2283019); settings: primary human endothelial cells (HUVEC); actives raise or lower the signal;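 also: ELISA of cell-surface HLA-DR on HUVEC 24 h after dosing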
Method in brief: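 HUVEC monoculture, HLA-DR measured by ELISA 24 h after chemical dosing. Fitted bidirectionally against DMSO baseline; parallel SRB staining assessed cytotoxicity, with 3C proliferation read by SRB at 48 h.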

[17] = BSK_3C_Vis: BioMAP Diversity Plus: 3C Assay for Morphology Visualization (AID 2283025); settings: primary human endothelial cells (HUVEC);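 also: fitted both ways so gain or loss versus DMSO counts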
Method in brief: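 Human umbilical vein endothelial cells in the 3C system were imaged by light microscopy 24 h after chemical dosing to record cell morphology. Activity was fitted bidirectionally against DMSO as negative control and baseline; the endpoint serves as a background control.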

[18] = read-out: Interleukin-8 (IL8), CXCL8 (gene 3576); assay: BSK_3C_IL8: BioMAP Diversity Plus: 3C Assay for Interleukin-8 (IL8) Biomarker Activity (AID 2283020); settings: primary human endothelial cells (HUVEC); actives raise or lower the signal
Method in brief: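 Primary human umbilical vein endothelial cells (3C system) were exposed to test chemical for 24 h, then IL-8 was quantified by ELISA. Responses were fitted bidirectionally against DMSO vehicle as baseline.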

Measured: AC50

E-selectin (Homo sapiens), sequence (P16581 whole entry, looked up): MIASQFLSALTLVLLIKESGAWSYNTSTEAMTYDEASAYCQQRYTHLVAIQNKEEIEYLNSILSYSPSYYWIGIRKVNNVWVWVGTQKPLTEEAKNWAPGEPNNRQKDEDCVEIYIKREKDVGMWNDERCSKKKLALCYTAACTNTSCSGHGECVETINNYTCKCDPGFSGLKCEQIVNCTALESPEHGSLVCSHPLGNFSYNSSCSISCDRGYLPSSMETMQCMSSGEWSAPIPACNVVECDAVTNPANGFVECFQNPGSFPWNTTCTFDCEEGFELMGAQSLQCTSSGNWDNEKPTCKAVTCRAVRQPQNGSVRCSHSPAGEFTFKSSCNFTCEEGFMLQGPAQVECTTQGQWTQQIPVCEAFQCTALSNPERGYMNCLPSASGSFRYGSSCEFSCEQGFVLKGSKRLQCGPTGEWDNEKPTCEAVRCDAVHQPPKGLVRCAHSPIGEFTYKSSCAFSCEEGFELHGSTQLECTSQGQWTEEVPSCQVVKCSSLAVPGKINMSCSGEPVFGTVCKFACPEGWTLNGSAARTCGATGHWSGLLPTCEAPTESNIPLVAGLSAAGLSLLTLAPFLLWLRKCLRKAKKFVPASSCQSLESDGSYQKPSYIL

CCO[Si](CCC(F)(F)C(F)(F)C(F)(F)C(F)(F)C(F)(F)C(F)(F)F)(OCC)OCC
inactive: [1] | [2] | [3] | [4] | [5] | [6] | [7] | [8] | [9] | [10] | [11] | [12] | [13] | [14] | [15]
active: [15] 0.638 µM

COC(=O)C1CCC(C(=O)OC)CC1 (stereo unspecified)
inactive: [1] | [2] | [3] | [9]

FC(F)(F)C(F)(F)C(F)(F)N(C(F)(F)C(F)(F)C(F)(F)F)C(F)(F)C(F)(F)C(F)(F)F
not listed: [1] | [17] | [18]
inactive: all other assays above

Nc1ccc(Oc2cccc(Oc3ccc(N)cc3)c2)cc1
inactive: [9]

CO[Si](OC)(c1ccccc1)c1ccccc1
active: [4] 31 µM | [6] 32 µM | [7] 0.148 µM | [10] 36.9 µM | [17] 37.4 µM
not listed: [3] | [16] | [18]
inactive: all other assays above

CCCCCCCCC(F)(F)C(F)(F)C(F)(F)C(F)(F)C(F)(F)C(F)(F)F
active: [2] 21.2 µM
not listed: [3] | [17]
inactive: all other assays above

C=C(C)C(=O)OCC(F)(F)C(F)(F)C(F)(F)F
not listed: [3] | [17] | [18]
inactive: all other assays above

CS(C)(=O)=O
not listed: [2] | [3] | [9] | [16] | [18]
inactive: all other assays above

CCCCCCC(C)OC(=O)CCCCC(=O)OC(C)CCCCCC (stereo unspecified)
active: [2] 16.3 µM
not listed: [3] | [18]
inactive: all other assays above
